We go through 40 compounds from ChEMBL document CHEMBL1157539, “Thousands of chemical starting points for antimalarial lead identification” (Nature, 2010).

Structures are written as SMILES.

The first assay relates to Plasmodium falciparum. Description: GSK_TCMDC: Inhibition of Plasmodium falciparum 3D7 in whole red blood cells, using parasite LDH activity as an index of growth. Test compounds present at 2uM. The assay is classed as functional.
Broadly, the Inhibition is the drop in the measured response relative to a control, in per cent. Read a high Inhibition as a strong effect. As to `O=C(NCc1cccc(F)c1)Nc1ccc(-c2cccc(-c3nc4ccccc4[nH]3)c2)cc1`, the Inhibition was found to be 86%.

`Cc1cc(C)c(-c2n[nH]c3c2C(c2cccc(Cl)c2)N(Cc2ccco2)C3=O)c(O)c1` (stereo not given) showed an Inhibition of 96%.

`CN1CCC[C@H]1COc1ccc(CN2CC[C@H](NC(=O)c3ccc(Cl)c(Cl)c3)C2)c2ccccc12.O=C(O)C(F)(F)F` yielded an Inhibition of 100%.

In turn, `CC12CCC(C(=O)N(CC(O)Cn3c4ccc(Cl)cc4c4cc(Cl)ccc43)C1=O)C2(C)C` (stereo not given) gave an Inhibition of 100%.

For the compound `CS(=O)(=O)CCNCc1cccc(-c2ccc3c(Nc4ccc(Oc5cccnc5)cc4)ccnc3c2)c1`, the Inhibition is given as 100%.

As to `COc1ccccc1C(C)NCC(=O)Nc1cccc(C(=O)Nc2cccc(C(F)(F)F)c2)c1` (stereo not given), the Inhibition is reported as 91%.

`Cc1cccc2nc(-c3cccc(-c4cccc(CNCCN5CCNCC5)c4)c3)[nH]c12.O=C(O)C(F)(F)F` came in with an Inhibition of 90%.

The compound `CC(C)(C)c1ccc(CN2CCC(CNC(=O)c3cc(-c4cccc(Cl)c4)cs3)C2)cc1.O=C(O)C(F)(F)F` (stereo not given) returned an Inhibition of 100%.

Consider `Cn1nc(C(F)(F)F)c(-c2ccc(Br)cc2)c1NC(=O)Cc1ccccc1F`, for which the Inhibition came to 100%.

For `COc1ccc(N2CCN(CCCCNC(=O)c3ccc(NC(=O)c4ccc(C(F)(F)F)cc4)cc3)CC2)c(OC)c1`, the Inhibition is 100%.

Compound `Cl.O=C(C=Cc1ccc(C(=O)Nc2ccc(C3=NCCN3)cc2)cc1)Nc1ccc(C2=NCCN2)cc1` returned an Inhibition of 97%.

`Cc1ccccc1C1CCN(C2CCC(NC(=O)/C=C/c3ccc4c(c3)OC(F)(F)O4)CC2)CC1` (stereo not given) displayed an Inhibition of 100%.

`CCCc1cc(=O)oc2cc(OC)c(C(=O)CC(C)C)c(OC)c12` displayed an Inhibition of 81%.

Consider `Cc1ccc(NC(C)C(=O)Nc2ccccc2)cc1S(=O)(=O)N1CCCCCC1` (stereo not given), for which the Inhibition came out at 99%.

`COc1ccc(Br)cc1/C=C/C(=O)Nc1ccc2c(c1)CCCN(C)C2`: the Inhibition worked out at 84%.

`CC(=O)Nc1nc(C(=O)Nc2cccc(-c3ccc(-c4nc5cccc(C)c5[nH]4)s3)c2)cs1`: the Inhibition amounted to 100%.

`CC(CN(C)C)C(=O)Nc1cccc(-c2ccc(-c3nc4cc(F)ccc4[nH]3)s2)c1` (stereo not given) displayed an Inhibition of 100%.

`Cl.Nc1ccc(-c2cc(Cl)cc(Cl)c2)cc1-c1cc2ccccc2[nH]1` registered an Inhibition of 100%.

With `O=C(CSc1nc(-c2ccccc2Cl)ns1)Nc1cccc(F)c1`, the Inhibition was 93%.

On to `Cc1[nH]c(C)c(-c2ccc(OCc3cccc(C(F)(F)F)c3)nc2)c(=O)c1Br`, for which the Inhibition is reported as 99%.

Compound `COc1cc2c(Nc3ccc(NC(=O)c4ccccc4)cc3)ncnc2cc1OCCCN1CCOCC1` had an Inhibition of 99%.

As for `O=C(O)C(F)(F)F.c1cc(CN2CCN(c3ccncc3)CC2)cc(-c2cccc(-c3nc4ccccc4[nH]3)c2)c1`, the Inhibition was 100%.

Turning to `O=C(Nc1ccc([N+](=O)[O-])cc1)Nc1cc(OCC(F)(F)F)cc(OCC(F)(F)F)c1`, the Inhibition came to 100%.

Regarding `COc1ccc(-c2nc3c(NCc4ccccc4)nccc3[nH]2)c(OC)c1`, the Inhibition was determined as 99%.

Regarding `COc1ccc(CCn2c(=N)c(C(=O)NCc3cccnc3)cc3c(=O)n4ccccc4nc32)cc1`, the Inhibition was determined as 98%.

In the case of `O=C(/C=C/c1ccc(Cl)c(Cl)c1)NCCCCCN1CCCN(C(=O)Nc2cccc(Cl)c2)CC1`, the Inhibition is given as 100%.

Compound `O=C(NOCCOc1ccccc1)c1ccccc1` yielded an Inhibition of 98%.

`Cc1cc2c(NC(=O)NC3CCN(Cc4ccc(Cl)c(Cl)c4)CC3)cccc2cn1.Cl`: the Inhibition is 100%.

Take `O=C(c1cc(-c2ccccc2)n[nH]1)N1CCN(S(=O)(=O)c2ccc(Cl)s2)CC1`: the Inhibition stood at 88%.

Turning to `COc1ccc(-n2cc(C(=O)c3cc(Br)ccc3O)cc(C#N)c2=O)cc1Cl`, the Inhibition turned out to be 99%.

`CCCCNCc1ccc(-c2nc(CN(CCCn3ccnc3)C(=O)C3COc4ccccc4O3)cs2)cc1.O=C(O)C(F)(F)F` (stereo not given) displayed an Inhibition of 93%.

As for `CC(C)C[C@H](NC(=O)c1cc2ccccc2s1)C(=O)N[C@H]1CCN(Cc2ccc(OC[C@@H]3CCCN3C)c3ccccc23)C1.O=C(O)C(F)(F)F`, the Inhibition amounted to 100%.

`COc1ccc(CC(=O)Nc2ccc(Nc3nc(C)cc(N(C)C)n3)cc2)cc1`: the Inhibition was found to be 97%.

In turn, `Cc1cc(NCCC(=O)Nc2ccccc2)nc(NCC2CCCCC2)n1.O=C(O)C(F)(F)F` returned an Inhibition of 100%.

`COc1cccc(C(O)CNc2ccnc(Nc3cccc(-c4csc(C)n4)c3)n2)c1` (stereo not given) returned an Inhibition of 99%.

As for `Fc1cccc(COc2ccc(Nc3ncnc4cc(/C=C/[C@@H]5CCCN5)sc34)cc2Cl)c1`, the Inhibition was 100%.

For `Br.Oc1ccc(CCNCCCCCCNCCc2ccc(Cl)c(Cl)c2)cc1O`, the Inhibition is 100%.

Regarding `O=S(=O)(Nc1ccc(CCN2CCC(N3CCCCC3)CC2)cc1)c1cccc2cccnc12`, the Inhibition came out at 100%.

With `CCOC(=O)c1ccc(NC(=O)N[C@@H](Cc2ccccc2)C(=O)NC2CCN(Cc3ccc(O)cc3)C2)cc1` (stereo not given in full), the Inhibition turned out to be 95%.

For the compound `CCNc1cc(-c2cccc(OC)c2)nc(Nc2ccc(F)cc2)n1`, the Inhibition was 87%.

A further assay relates to Plasmodium falciparum. Description: GSK_TCMDC: Inhibition of Plasmodium falciparum Dd2 in whole red blood cells, using parasite LDH activity as an index of growth. Test compounds present at 2uM. The format is functional.
As for `O=C(NCc1cccc(F)c1)Nc1ccc(-c2cccc(-c3nc4ccccc4[nH]3)c2)cc1`, the Inhibition was 2%.

Compound `Cc1cc(C)c(-c2n[nH]c3c2C(c2cccc(Cl)c2)N(Cc2ccco2)C3=O)c(O)c1` (stereo not given) registered an Inhibition of 89%.

With `CN1CCC[C@H]1COc1ccc(CN2CC[C@H](NC(=O)c3ccc(Cl)c(Cl)c3)C2)c2ccccc12.O=C(O)C(F)(F)F`, the Inhibition was 98%.

With `CC12CCC(C(=O)N(CC(O)Cn3c4ccc(Cl)cc4c4cc(Cl)ccc43)C1=O)C2(C)C` (stereo not given), the Inhibition is reported as 99%.

For the compound `CS(=O)(=O)CCNCc1cccc(-c2ccc3c(Nc4ccc(Oc5cccnc5)cc4)ccnc3c2)c1`, the Inhibition is on record as 99%.

As for `COc1ccccc1C(C)NCC(=O)Nc1cccc(C(=O)Nc2cccc(C(F)(F)F)c2)c1` (stereo not given), the Inhibition came out at 39%.

On to `Cc1cccc2nc(-c3cccc(-c4cccc(CNCCN5CCNCC5)c4)c3)[nH]c12.O=C(O)C(F)(F)F`, for which the Inhibition stood at 0%.

Turning to `CC(C)(C)c1ccc(CN2CCC(CNC(=O)c3cc(-c4cccc(Cl)c4)cs3)C2)cc1.O=C(O)C(F)(F)F` (stereo not given), the Inhibition was determined as 83%.

Compound `Cn1nc(C(F)(F)F)c(-c2ccc(Br)cc2)c1NC(=O)Cc1ccccc1F` had an Inhibition of 100%.

In turn, `COc1ccc(N2CCN(CCCCNC(=O)c3ccc(NC(=O)c4ccc(C(F)(F)F)cc4)cc3)CC2)c(OC)c1` had an Inhibition of 8%.

With `Cl.O=C(C=Cc1ccc(C(=O)Nc2ccc(C3=NCCN3)cc2)cc1)Nc1ccc(C2=NCCN2)cc1`, the Inhibition amounted to 100%.

In turn, `Cc1ccccc1C1CCN(C2CCC(NC(=O)/C=C/c3ccc4c(c3)OC(F)(F)O4)CC2)CC1` (stereo not given) returned an Inhibition of 39%.

Regarding `CCCc1cc(=O)oc2cc(OC)c(C(=O)CC(C)C)c(OC)c12`, the Inhibition was 67%.

`Cc1ccc(NC(C)C(=O)Nc2ccccc2)cc1S(=O)(=O)N1CCCCCC1` (stereo not given): the Inhibition is reported as 97%.

In the case of `COc1ccc(Br)cc1/C=C/C(=O)Nc1ccc2c(c1)CCCN(C)C2`, the Inhibition was 10%.

`CC(=O)Nc1nc(C(=O)Nc2cccc(-c3ccc(-c4nc5cccc(C)c5[nH]4)s3)c2)cs1` returned an Inhibition of 67%.

Regarding `CC(CN(C)C)C(=O)Nc1cccc(-c2ccc(-c3nc4cc(F)ccc4[nH]3)s2)c1` (stereo not given), the Inhibition was found to be 99%.

In turn, `Cl.Nc1ccc(-c2cc(Cl)cc(Cl)c2)cc1-c1cc2ccccc2[nH]1` yielded an Inhibition of 97%.

`O=C(CSc1nc(-c2ccccc2Cl)ns1)Nc1cccc(F)c1` returned an Inhibition of 81%.

For `Cc1[nH]c(C)c(-c2ccc(OCc3cccc(C(F)(F)F)c3)nc2)c(=O)c1Br`, the Inhibition is 97%.

In turn, `COc1cc2c(Nc3ccc(NC(=O)c4ccccc4)cc3)ncnc2cc1OCCCN1CCOCC1` came in with an Inhibition of 93%.

Compound `O=C(O)C(F)(F)F.c1cc(CN2CCN(c3ccncc3)CC2)cc(-c2cccc(-c3nc4ccccc4[nH]3)c2)c1` came in with an Inhibition of 98%.

With `O=C(Nc1ccc([N+](=O)[O-])cc1)Nc1cc(OCC(F)(F)F)cc(OCC(F)(F)F)c1`, the Inhibition is 100%.

As to `COc1ccc(-c2nc3c(NCc4ccccc4)nccc3[nH]2)c(OC)c1`, the Inhibition was 21%.

In turn, `COc1ccc(CCn2c(=N)c(C(=O)NCc3cccnc3)cc3c(=O)n4ccccc4nc32)cc1` displayed an Inhibition of 5%.

Turning to `O=C(/C=C/c1ccc(Cl)c(Cl)c1)NCCCCCN1CCCN(C(=O)Nc2cccc(Cl)c2)CC1`, the Inhibition was determined as 2%.

The compound `O=C(NOCCOc1ccccc1)c1ccccc1` yielded an Inhibition of 0%.

As to `Cc1cc2c(NC(=O)NC3CCN(Cc4ccc(Cl)c(Cl)c4)CC3)cccc2cn1.Cl`, the Inhibition was found to be 41%.

Compound `O=C(c1cc(-c2ccccc2)n[nH]1)N1CCN(S(=O)(=O)c2ccc(Cl)s2)CC1` came in with an Inhibition of 81%.

Regarding `COc1ccc(-n2cc(C(=O)c3cc(Br)ccc3O)cc(C#N)c2=O)cc1Cl`, the Inhibition is recorded as 23%.

With `CCCCNCc1ccc(-c2nc(CN(CCCn3ccnc3)C(=O)C3COc4ccccc4O3)cs2)cc1.O=C(O)C(F)(F)F` (stereo not given), the Inhibition was found to be 8%.

Compound `CC(C)C[C@H](NC(=O)c1cc2ccccc2s1)C(=O)N[C@H]1CCN(Cc2ccc(OC[C@@H]3CCCN3C)c3ccccc23)C1.O=C(O)C(F)(F)F` returned an Inhibition of 93%.

For the compound `COc1ccc(CC(=O)Nc2ccc(Nc3nc(C)cc(N(C)C)n3)cc2)cc1`, the Inhibition came to 31%.

As for `Cc1cc(NCCC(=O)Nc2ccccc2)nc(NCC2CCCCC2)n1.O=C(O)C(F)(F)F`, the Inhibition came to 62%.

For `COc1cccc(C(O)CNc2ccnc(Nc3cccc(-c4csc(C)n4)c3)n2)c1` (stereo not given), the Inhibition amounted to 73%.

Consider `Fc1cccc(COc2ccc(Nc3ncnc4cc(/C=C/[C@@H]5CCCN5)sc34)cc2Cl)c1`, for which the Inhibition stood at 56%.

Compound `Br.Oc1ccc(CCNCCCCCCNCCc2ccc(Cl)c(Cl)c2)cc1O` yielded an Inhibition of 2%.

As for `O=S(=O)(Nc1ccc(CCN2CCC(N3CCCCC3)CC2)cc1)c1cccc2cccnc12`, the Inhibition came out at 45%.

Regarding `CCOC(=O)c1ccc(NC(=O)N[C@@H](Cc2ccccc2)C(=O)NC2CCN(Cc3ccc(O)cc3)C2)cc1` (stereo not given in full), the Inhibition was 2%.

Consider `CCNc1cc(-c2cccc(OC)c2)nc(Nc2ccc(F)cc2)n1`, for which the Inhibition is 23%.
